A short description of the assay: NCI Yeast Anticancer Drug Screen. Data for the rad14 strain (AID 159).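 Further: 0% = growth of vehicle-treated control cultures.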 The conditions noted are these: S. cerevisiae rad14 strain growth inhibition, hits give high values. As for the experimental part:
Growth inhibition of yeast strains with defined genetic alterations is measured as a screen for potential anti-cancer activity. Selected strains with alterations in DNA damage repair or cell cycle control were exposed to compounds and growth inhibition was measured relative to vehicle treated controls. The strain used in this assay is rad14

The panel holds about 79,000 compounds, 15% with a hit somewhere; the sample as a whole holds those more often. Unmarked numbers belong to inactive results. Calls of active or inactive are those of the source. No stated cut-off is given here; in the data, active means growth inhibition above about 70%; inactive means the rest.

Regarding `Cc1cc(O)c(C(C)C)cc1C1(c2cc(C(C)C)c(O)cc2C)OC(=O)c2ccccc21`, the growth inhibition is, setting by setting: (at 1.2 µM) -1%; (at 3.7 µM) 1%; (at 11.0 µM) -1%; (at 33.0 µM) -4%; (at 100.0 µM) 33%.
On to `CN(C)CCNC(=O)c1cccc2cc([N+](=O)[O-])ccc12`, for which the growth inhibition reads like this: (at 1.2 µM) -1%; (at 3.7 µM) 10%; (at 11.0 µM) 47%; (at 33.0 µM) 80% (active); (at 100.0 µM) 93% (active).
The like results for `CC(=O)OCC1OC2OC(=O)NC2C(OC(C)=O)C1OC(C)=O` (stereo not given) were, in that order, -2%, -1%, -3%, 2% and 2%.
In the case of `S=c1[nH]c2cc3ccccc3cc2[nH]1`, the growth inhibition reads like this: (at 1.2 µM) -14%; (at 3.7 µM) -11%; (at 11.0 µM) -7%; (at 33.0 µM) -10%; (at 100.0 µM) 1%.
The like results for `CC(C)OC(=O)c1ccc(CCc2cc(O)c(Br)cc2O)cc1` were, in that order, 43%, 53%, 75% (active), 96% (active) and 92% (active).
The like results for `CCOC1=C/C(=N\Nc2ccc([N+](=O)[O-])cc2)CCC1` were, in that order, 2%, 9%, 27%, 73% (active) and 33%.
The like results for `Cc1cc(C)nc(NS(=O)(=O)c2ccc(Nc3c4ccccc4nc4c(C(=O)NCCO)cccc34)cc2)n1` were, in that order, 0%, 1%, 4%, 9% and 26%.
For `CC[N+](CC)(CC)c1ccccc1`, the growth inhibition is -28% (at 1.2 µM); -36% (at 3.7 µM); -34% (at 11.0 µM); -33% (at 33.0 µM); -25% (at 100.0 µM).

The record behind these values is PubChem BioAssay (NCI).
